This is a sample that favours compounds with a hit; in the whole collection about 2.4% have one here.
SENP6 block: SENP6 protease inhibitors, primary screen, biochemical, luminescence, uHTS; Sentrin-specific protease 6 (Homo sapiens), Q9GZR1; Recombinant SENP6 catalytic domain, aminoluciferin luminescence; inhibition, % at 10 µM; actives 1.8% (n = 330,000); AID 2599, 2010;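 active means inhibition above about 50% at the single tested dose, limit read from the data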;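 further: plate controls were DMSO wells with enzyme for no effect and DMSO wells lacking enzyme for full effect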
Target sequence (Q9GZR1 628-1112 limits assumed): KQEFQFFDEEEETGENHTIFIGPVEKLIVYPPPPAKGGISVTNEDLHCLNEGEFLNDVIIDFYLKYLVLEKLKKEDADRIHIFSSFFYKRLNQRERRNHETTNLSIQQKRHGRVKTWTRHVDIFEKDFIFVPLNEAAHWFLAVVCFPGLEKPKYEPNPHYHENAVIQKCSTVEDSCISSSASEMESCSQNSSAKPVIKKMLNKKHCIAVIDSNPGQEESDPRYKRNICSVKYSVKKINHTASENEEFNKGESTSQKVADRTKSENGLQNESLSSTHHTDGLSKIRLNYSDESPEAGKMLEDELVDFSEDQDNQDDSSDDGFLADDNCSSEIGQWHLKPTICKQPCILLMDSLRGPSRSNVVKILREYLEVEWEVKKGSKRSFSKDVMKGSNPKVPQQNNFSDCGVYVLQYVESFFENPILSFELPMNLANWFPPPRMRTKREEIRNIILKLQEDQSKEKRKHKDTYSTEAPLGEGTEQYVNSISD
SENP8 block-1: SENP8 protease inhibitors, primary screen, biochemical, luminescence; inhibition, % at 10 µM; purified SENP8, Z-RLRGG-aminoluciferin cleavage; actives 1.2% (n = 330,000); in the data active means inhibition above about 50%
SENP7 block: SENP7 protease inhibitors, primary screen, biochemical, luminescence, uHTS | recombinant SENP7, Z-RLRGG-aminoluciferin luminescence, 40 min | actives 1.5% (n = 330,000) | AID 434973, 2010 | inhibition, % at 5 µM | Sentrin-specific protease 7 (Homo sapiens), Q9BQF6;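 active means inhibition above about 50% at the single test dose, limit read from the data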;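 further: plate controls were DMSO with enzyme for no effect and no enzyme buffer wells for full effect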
SENP8 block-2: human SENP8 protease inhibitors, primary screen, biochemical, fluorescence, Nedd8 protein substrate, uHTS; AID 602440, 2012; actives 0.64% (n = 360,000); inhibition, % at 20 µM; Sentrin-specific protease 8 (Homo sapiens), Q96LD8; recombinant SENP8; in the data active means inhibition mostly above about 40%, no sharp cut-off; inactive means mostly below about 27%
Platelet DG rel: inhibitors of platelet dense granule secretion, primary screen, cell-based, MLPCN, human platelets; actives 0.22% (n = 300,000); human platelet-rich plasma, SFLLRN dense granule ATP release, luminescence; inhibition, %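 (compounds screened at 7.5 µM in platelet-rich plasma)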; AID 1663, 2009;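 active means mean replicate score, as percent of positive control, at or above 50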
Numbers without * were called inactive; i = inactive; . = no result given.

SMILES	SENP6 block	SENP8 block-1	SENP7 block	SENP8 block-2	Platelet DG rel
O=C(Nc1cccc(F)c1)C1CCN(C(=O)Cc2ccccc2)CC1	3.0	5.1	6.3	28.5	50.6*
CN(Cc1ccc(C(C)(C)C)cc1)C(=O)C1CSC2(C)CCC(=O)N12 (stereo not given)	-2.8	2.3	5.1	8.5	.
CCN(CC)c1ccc2nc3ccc(N)cc3[n+](-c3ccccc3)c2c1	31.7	35.7	17.4	39.3*	.
CCCCn1c(N)c(N(CC(C)C)C(=O)C2=COCCO2)c(=O)[nH]c1=O	-8.2	6.5	2.0	-1.8	.
CC(C)(C)C(O)(CC#CCN1CCCC1)c1ccccc1 (stereo not given)	-14.9	-6.3	-8.1	11.5	-3.5
COc1ccc(Br)cc1CNc1ccc(O)cc1	6.4	-5.7	57.9*	60.9*	.
COc1ccc(CC(=O)OCN2C(=O)c3ccccc3C2=O)cc1OC	-8.7	-2.9	5.2	15.9	3.5
O=C(NC1CC1)c1ccc2c(c1)S(=O)(=O)c1cc(Cl)ccc1C2=O	7.8	-0.5	10.4	.	.
Cc1c(Cl)cccc1NC(=S)NCCc1ccc(C(F)(F)F)cc1	-9.0	1.1	-2.3	5.6	10.2
O=[N+]([O-])c1ccc(CSc2nc3ccccc3[nH]2)cc1	58.2*	34.4	60.9*	18.3	19.6
CCCCNC(=O)C1(C)CCCCN1C(=O)c1ccc(C)c(F)c1 (stereo not given)	.	.	.	8.5	.
Cc1ccc(N2NC(=O)/C(=C/c3ccc(-c4ccc(Cl)c(C(=O)O)c4)o3)C2=O)cc1	-6.4	2.2	-2.3	-29.9	-10.4
Cc1ccccc1C(=O)OCn1nnc2ccccc2c1=O	32.2	9.0	4.8	7.9	92.5*
O=C(Nc1ccc(Cl)cn1)Nc1ccc(Cl)cn1	-5.0	1.1	0.3	-0.5	14.9
O=C1C(Cl)=C(Nc2ccc(O)cc2)C(=O)c2ccccc21	25.9	10.9	0.4	41.1*	0.9
CCN(CC)c1ccc(NC(=S)Nc2ccc(F)cc2)cc1	14.1	-4.9	0.6	32.2	4.5
CCCCC[n+]1ccn(C2=C([O-])c3ccccc3C(=O)/C2=N\S(=O)(=O)c2ccc(Br)cc2)c1	34.6	15.8	6.5	80.1*	5.2
O=C(NC(=S)NNC(=O)c1cc2ccccc2cc1O)c1ccco1	14.6	60.9*	45.2	8.3	-2.2
COc1cc(OC)c(OC)cc1/C=C1\CC(C)C/C(=C\c2cc(OC)c(OC)cc2OC)C1=O (stereo not given)	.	.	.	12.4	-1.9
COCCn1c(N)c(C(=O)NCC2CCCO2)c2nc3ccccc3nc21 (stereo not given)	84.5*	86.4*	62.6*	i	0.1
O=C1C(=NO)CCc2ccccc21	.	.	.	41.9*	.
CC1(C(=O)Nc2ccc3c(c2)OCCO3)CN(S(C)(=O)=O)CC(=O)N1C1CCCCCC1 (stereo not given)	.	.	.	10.0	.
COC(=O)C[C@@H]1OC[C@H](CO)N1S(=O)(=O)c1ccc(C)cc1	.	.	.	20.1	.
O=C(OCCCCN1C(=O)c2ccccc2C1=O)c1ccc(S(=O)(=O)N2CCCC2)cc1	-8.0	-2.4	-4.5	20.9	58.0*
CN1CCC(N(C)CC(C)(C)NS(=O)(=O)c2ccccc2)CC1	12.1	1.4	-1.5	19.5	1.2
SMILES	SENP6 block	SENP8 block-1	SENP7 block	SENP8 block-2	Platelet DG rel
CC1(OC(=O)c2cccs2)C(=O)C=C2C=C3CCCN3C=C2C1=O (stereo not given)	-21.1	-3.3	8.6	58.6*	1.8
CCOC(=O)c1oc2nc(CC(C)C)c3c(c2c1N)CCCC3	0.4	1.0	-6.9	-433.4	4.3
Cc1ccc(NC(=O)CNC2CCCCC2)cc1Cl	-6.5	12.3	-0.5	18.8	-3.5
CC(C)(C)OC(=O)COc1ccc(/C=N/NC(=O)CN2CCCCC2)cc1	-10.5	-3.4	-0.1	20.1	2.9
O=[N+]([O-])c1ccccc1-c1ccc(C(=S)N2CCCCC2)o1	52.4*	38.3	10.6	3.9	4.5
Cc1ccc(-n2sc3ccccc3c2=O)cc1	93.9*	85.7*	76.7*	13.5	17.1
Cc1cccc(N/N=C/c2ccc(O)c(O)c2O)c1	10.5	27.8	8.1	67.0*	-7.5
CC(C)(C)c1ccc(C(=O)NCc2nnc(SCC(=O)NCC3CCCO3)o2)cc1 (stereo not given)	-14.4	-6.3	12.5	3.4	1.5
O=C1C=C(O)c2[nH]c(=O)ccc2C1=O	.	.	.	64.3*	.
COc1cccc(/C=C/C(=O)OCC(=O)Nc2nnc(-c3ccccc3)o2)c1	-12.1	-4.4	2.1	-89.7	2.2
